# Assay outcomes deposited in PubChem by National Center for Advancing Translational Sciences (NCATS).
# This is a sample that favours compounds with a hit; in the whole collection about 20% have one here.
# CHX counter – counter-screen for Shiga toxin inhibitors: cycloheximide protein synthesis inhibition; actives 12% (n = 300,000); cell reporter, cycloheximide protein synthesis inhibition counterscreen; max response, %; in the data active = max response mostly above about 13%, no sharp cut-off; inactive = mostly below about 14%; also: read at 38.3 µM for the half of the compounds with a filed dose; 0% is about no effect
# Shiga toxin inh – blocks Shiga toxin action in Vero cells | Vero cells, Shiga toxin protein synthesis inhibition reporter | inhibition, % at 38.7 µM | actives 9.2% (n = 290,000) | AID 2315; in the data active = inhibition mostly above about 28%, no sharp cut-off; inactive = mostly below about 43%; also: 0% is about no effect
# Pf growth 96h – P. falciparum growth inhibition at 96 hour, primary screen for plastid delayed-death inhibitors. P. falciparum luciferase reporter growth, 96 h. Potency, µM (titrated, usually from 28.7 µM), without a hit: top-dose activity change, negative = inhibition, usual class: inhibitors. actives 6.9% (n = 320,000). AID 504834; also: potency is read from the fitted curve at half-maximal effect; % is scaled to controls: 0 for no effect and ±100 for the full control effect
#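 Readout is luminescence from an integrated firefly luciferase in P. falciparum. Red cells, 2% hematocrit and 0.05% parasitemia final, were cultured with compound through two parasite generations (96 hours) at 37 C, 5% CO2.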
# HCMV antiviral – human cytomegalovirus inhibition | HFF cells, HCMV-luciferase reporter, 72 h; stronger effect = lower value | activity change, negative = inhibition, % at 57.5 µM | actives 4.5% (n = 410,000); in the data active = activity change below about -60%; inconclusive = no clear call, values can overlap the other calls; inactive = above about -39%; also: % is scaled to controls: 0 for no effect and ±100 for the full control effect
#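 HFF cells seeded 16 h at 37C, treated with compounds, infected with luciferase-reporter HCMV at MOI 1 PFU/cell; luciferase read at 72 h post infection, normalized to buffer-only and Salinomycin controls.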
# Pf growth 48h – inhibits P. falciparum growth in the first generation, 48 h; P. falciparum luciferase growth in erythrocytes, 48 h; actives 5.9% (n = 310,000); AID 504832; Potency, µM (series often up to 28.7 µM), for the others: at the highest dose activity change, negative = inhibition, actives largely listed as inhibitors; also: potency is read from the fitted curve at half-maximal effect; % is scaled to controls: 0 for no effect and ±100 for the full control effect
#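 First compound was added to culture medium, then infected red cells at 0.1% parasitemia and 2% hematocrit (final). After incubation at 37 C under 5% CO2, luciferase detection reagent was dispensed and light output recorded.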
# * hit, by the source's call; u = inconclusive; x = no result shown; [ ] = another dose, or the depositor's remark. Unless noted, calls follow the shape of the dose curve; as a rule, active = well fitted inhibition curve with a large enough effect; inconclusive = small, poorly fitted or top-dose-only effect, or another doubt; inactive = no such curve, though single readings can be large or run the other way.
SMILES,CHX counter,Shiga toxin inh,Pf growth 96h,HCMV antiviral,Pf growth 48h
CC1(C(=O)NCC2CC2)Cc2c(-c3ccccc3)ccnc2O1 (stereo not drawn),x,x,x,-31.9,x
Cc1nc2ccc(C(=O)N3CCCC(CO)(Cc4ccc(F)cc4F)C3)cc2nc1C (stereo not drawn),-2.1,-2.0,5.1%,-6.7,u
Cc1ccc(S(=O)(=O)N2C=CC(=O)CC2c2cccs2)cc1 (stereo not drawn),x,x,x,39.7,x
O=C(/C=C/c1cccs1)N1CCC2(CC1)Oc1ccc(F)cc1C(=O)C21CC(c2ccccc2)=NO1 (stereo not drawn),4.5,-1.4,9.28µM*,0.0,10.4µM*
CCOc1ccc(/C=C2\SC(=S)N(C)C2=O)cc1OC,4.5,-4.1,-14.5%,21.6,116.1%
CCOC(=O)C1=C(C)NC(C)=C(C(=O)OCC)C1c1cccs1,-0.8,10.7,9.28µM*,-30.2,9.28µM*
COc1ccc(C(=O)N2CCc3ccccc3C2)cc1S(=O)(=O)N1CCCC1,x,x,x,-2.6,x
Cc1ccccc1CNC(=O)CCS(=O)(=O)c1cc2c3c(c1)CCN3C(=O)CC2,x,x,x,-1.6,x
Cc1ccc2cc3cc(C(=O)NC4CCCCC4)oc3nc2c1,16.6,13.3,u,0.9,u
CCC1C/C(=C\c2cccnc2)C(=O)/C(=C/c2cccnc2)C1 (stereo not drawn),38.4*,-3.3,21.0%,-98.3*,7.38µM*
COc1cc(SC)ccc1C(=O)OCC(=O)NC1CCCCC1,59.9*,35.3,4.6%,7.2,11.7%
CCCCN(C(=O)c1ccc([N+](=O)[O-])s1)c1c(N)n(CC(C)C)c(=O)[nH]c1=O,x,x,10.8%,-14.1,-23.5%
Sc1ccccc1N=Cc1cccs1,x,x,x,10.1,x
COc1cc(OC)cc(C(=O)Nc2cccc(C(C)=O)c2)c1,24.7*,47.7*,-19.0%,38.8,u
CCc1c(C(=O)Nc2cc(C)ccc2OC)[nH]c(C)c1C(C)=O,-1.6,-8.4,x,-4.1,u
O=c1[nH]ncc(N/N=C/c2ccccc2)c1Cl,5.4,20.0,x,88.7,37.3%
COC(=O)c1ccc(C2N=C(c3cccs3)CC(c3ccccc3O)N2)cc1 (stereo not drawn),38.1*,100.0*,-28.9%,42.3,u
COc1ccc(NC(=O)Cn2nc(-c3ccncc3)ccc2=O)cc1Cl,x,x,x,38.0,x
COc1cc(/C=C/c2cccc[n+]2C)ccc1OCC(=O)Nc1ccccc1C,-7.3,-6.6,-21.0%,u,u
COc1ccc(-c2c(C#N)c(SCC(=O)Nc3ccc(C)c(C)c3)nc(C)c2C(=O)Nc2ccc(Cl)cc2)cc1,x,x,x,0.0,x
COc1cc(/C=N/O)ccc1OCc1ccc(C(=O)O)cc1,54.5*,21.3,383.1%,58.6,256.3%
Cc1ccc(/C=N/NC(=O)CSc2nnc(-c3ccc(Cl)cc3)n2-c2ccc(Cl)cc2)o1,-0.9,-8.2,u,u,-14.7%
O=C(N/N=C\c1ccccn1)c1cccc(C(=O)N/N=C\c2ccccn2)n1,x,x,x,-14.1,x
O=C(COc1ccc2ccc(=O)oc2c1)Nc1ccc2c(c1)OCCO2,13.3*,9.3,3.8%,-2.7,7.2%
C/C(=N\NC(=O)CNC(=O)c1ccccc1F)c1ccco1,2.2,-5.4,u,29.2,39.4%
SMILES,CHX counter,Shiga toxin inh,Pf growth 96h,HCMV antiviral,Pf growth 48h
CC(=O)Nc1cc(C(=O)NCc2ccc(C)cc2)ccc1S(=O)(=O)c1ccc(Cl)cc1,x,x,x,-3.4,x
CC(C)CCNC(=O)c1ccc2nc[nH]c2c1,24.4*,51.5,x,23.0,38.9%
OCCC1CN(Cc2cnc(-c3ccc(Cl)cc3)nc2)CCN1C1CCCCC1 (stereo not drawn),16.0*,27.8*,8.2%,u,10.4µM*
CCOC(=O)C(NCCCCl)c1ccccc1 (stereo not drawn),5.2,32.2,77.1%,14.7,x
CN1C(=O)C2C(c3ccc(N(C)C)cc3)NN(Cc3ccccc3)C2C1=O (stereo not drawn),1.5,12.8,-46.0%[1.15 µM],-5.3,-7.4%
Cc1cccc(S(=O)(=O)c2c(N)n(-c3ccccc3)c3nc4ccccc4nc23)c1,-2.7,1.4,9.28µM*,-3.5,u
CCc1ccc(NC(=O)c2[nH]c(C)c(C(C)=O)c2C)cc1,41.6*,56.3*,-16.1%,84.0,-12.5%
CCC(=O)Nc1cc(C(C)(C)C)ccc1C(C)=O,-5.7,6.0,-16.2%,-9.8,-6.5%
COc1cc(C(CC(=O)N2CCOCC2)c2c(OC)cc(OC)c3ccc(=O)oc23)cc(OC)c1OC (stereo not drawn),-4.2,21.2,u,-7.8,u
O=C(CCSc1ccc(Cl)cc1)c1cccs1,12.0*,23.9,0.3%,24.3,13.9%
COc1ccc(-c2csc(NC(=O)COC(=O)c3ccco3)n2)cc1,49.5*,42.7*,258.6%,60.4,136.8%
COc1ccccc1-c1nnc(NC(=O)C(C)SC2=NCCS2)s1 (stereo not drawn),-2.0,-3.6,u,4.3,x
CC1CCCC(NC(=O)c2ccc3c(c2)N(Cc2ccccc2)C(=O)CS3=O)C1C (stereo not drawn),4.1,-4.9,10.4µM*,3.8,16.5µM*
Cc1cccc(CSc2ccc(S(=O)(=O)N3CCCC3)cn2)c1,x,x,6.57µM*,6.9,u
COc1ccc(/C(C)=N/Nc2ccc(F)cc2F)c(O)c1,42.1*,73.8*,46.9%,-28.6,145.7%
Cc1ccc(NC(=O)COC(=O)CNC(=O)c2cccc([N+](=O)[O-])c2)cc1S(=O)(=O)N1CCCCCC1,-3.3,3.1,u,1.9,-23.7%
Cc1ccc(SCCN2CCC(C)CCC2=O)cc1 (stereo not drawn),29.2*,37.6*,84.7%,95.5,176.8%
CC1CN(C(=O)c2cc3cc(Br)ccc3[nH]2)CC(C)O1 (stereo not drawn),-2.3,-4.2,u,-21.4,11.7µM*
O=C(COC(=O)c1ccc([N+](=O)[O-])o1)NC1CCCc2ccccc21 (stereo not drawn),x,x,x,21.4,x
CCC(=O)c1ccc(OCC(O)Cn2c(C)nc3ccccc32)cc1 (stereo not drawn),1.3,0.5,14.4%,-61.7*,-2.6%
O=C(Nc1ccc(Br)cc1)c1ccc(F)c(S(=O)(=O)NC2CCCCCC2)c1,5.4,9.5,x,-98.4*,x
CC(C)c1ccc(C(=O)NN2CCOCC2)cc1,-1.5,-20.4,-17.7%,16.3,-24.9%
CCNC(=O)/C=C1\NC(C)(C)Cc2c1ccc1ccccc21,0.3,-9.4,u,-8.8,x
Cc1cccc(-n2ncc3c(NCCCn4ccnc4)ncnc32)c1,61.8*,74.5*,u,12.2,u
CCOC(=O)c1sc2c(c1C)C(c1cccs1)C1=C(CCCC1=O)N2 (stereo not drawn),3.0,-4.8,11.7µM*,-19.6,u
COc1cccc(NC(=O)c2oc3ccccc3c2NC(=O)c2ccc(F)c(F)c2)c1,x,x,x,-7.4,x
COc1ccccc1C(=O)NNC(=O)c1cccc(Cl)c1,28.4*,46.3,-35.8%,34.1,95.8%
